Compound activity deposited in PubChem BioAssay by The Scripps Research Institute Molecular Screening Center.
TTR transcr act: TTR transcription activators in neuroblastoma reporter cells, primary screen, cell-based, luminescence, SH-SY5Y, TTR promoter Gaussia luciferase | 1.3% of 92,000 active | activation, % at 16.7 µM | 100% = recombinant luciferase protein wells | AID 1117267, 2014;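 active = activation above the mean of all tested compounds plus 3 SD, cut at about 9.5% in these data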;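 note: cells exposed to compounds for one day before reading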
Hits are given with their value; – = inactive. Only a selection was taken, and hits are over-represented in it overall.

SMILES | TTR transcr act
O=C(CCCCCN1C(=O)[C@@H]2Cc3ccccc3CN2C1=O)Nc1cccc(F)c1 | –
COc1ccc(C(=O)O)c(O)c1 | –
COc1ccc(S(=O)(=O)N2Cc3ccccc3CC2C(=O)Nc2ccc(O)cc2)cc1OC (centres undefined) | –
Clc1cccc(CNC2CCC23CCCCC3)c1 (centres undefined) | –
COC(=O)C[C@@H]1CC[C@H]2[C@H](COc3ccc(NC(=O)Nc4ccc(Cl)cc4)cc3C(=O)N2C)O1 | –
CCCCC(=O)NCCNc1nc2c(c(=O)n(C)c(=O)n2C)n1Cc1ccc(F)cc1 | 13.8
CCn1c2ccc(CC(=O)O)cc2c2cc(CC(=O)O)ccc21 | –
COc1cccc(CNS(=O)(=O)c2cc(Br)ccc2Br)c1OC | –
CCOC(=O)[C@]12CCCC=C1N(CCCOC)C(=O)[C@@H]2CC(=O)NCCc1ccccc1OC | –
CC(=O)c1noc(C)c1C(=O)Nc1nccs1 | –
C[C@H]1[C@H](N(Cc2ccccc2)Cc2ccccc2)CC[C@@]23CCCN2C(=O)CCC[C@@H]13 | –
Cc1ccc2c(N)c(C#N)sc2n1 | 27
CC(C)(C)c1ccc(C(=O)Nc2ccc(C(=O)N3CCOCC3)cc2)cc1 | –
CC(=O)Nc1ccc(NC(=O)Cn2ccc([N+](=O)[O-])n2)cc1 | –
CC(C)NC(=O)N(C)C[C@H]1Oc2cc(Br)ccc2S(=O)(=O)N([C@H](C)CO)C[C@H]1C | –
CCc1nnc(NC(=O)c2c(C)nn(-c3ccccc3)c2Cl)s1 | 22
CCOc1ccc(-n2c(SCC(N)=O)nc3c([nH]c4ccccc43)c2=O)cc1 | 12
COc1ccc(OC)c(NC(=O)CSCC(=O)O)c1 | 23.4
Cc1ccc(NC(=S)Nc2cc(C)on2)cc1 | –
Cc1cc(C)nc(NC(=S)N2CCN(c3ncc(C(F)(F)F)cc3Cl)CC2)c1 | –
CCN1C(=NCCCOC(C)C)N[C@@H](c2ccccc2)[C@H](C(=O)OC)[C@H]1C | 11.6
O=C(CCN1CCOCC1)Nc1cc(C(=O)Nc2ccccc2F)ccc1N1CC2CC(C1)c1cccc(=O)n1C2 (centres undefined) | –
Cc1cc(C(=O)O)c(C)o1 | –
C#CCN1C(=O)[C@]2(NCCc3c2[nH]c2ccc(OC)cc32)c2cc(F)ccc21 | –
CC1(c2cc([N+](=O)[O-])cc([N+](=O)[O-])c2)CC(C)(C)N(C(=O)c2ccccc2)c2ccccc21 (centres undefined) | 14
SMILES | TTR transcr act
C[C@@H]1COc2cc(N3CCSCC3)ccc2S(=O)(=O)N1C | –
Cc1ccc(-c2cc3nc(-c4ccco4)cc(N4CCN(Cc5ccoc5)CC4)n3n2)cc1 | –
O=C(Nc1nc2ccccc2s1)c1cccc(S(=O)(=O)N2CCc3ccccc32)c1 | –
COC(=O)c1cc(OC)c(OC)cc1NC(=S)Nc1cccc(Cl)c1 | 17
CN(Cc1ccccc1)C(=O)OCc1cn(Cc2cccc(F)c2F)nn1 | –
COC(=O)[C@]12C[C@H](CC(=O)N3CCCC3)C(=O)N(Cc3ccccc3)C1=C[C@H](COCc1ccccc1)O[C@@H]2C | –
O=C(CCCCC(=O)OCC1CCCO1)OCC1CCCO1 (centres undefined) | –
COC(=O)[C@]12C[C@H](CC(=O)NCC34CC5CC(CC(C5)C3)C4)C(=O)N(Cc3ccc4c(c3)OCO4)C1=C[C@H](C(C)C)O[C@@H]2C1CC1 | –
c1ccc2c(CSc3ncnc4nc[nH]c34)cccc2c1 | –
Cc1ccc(NC(=O)C2CC3CCC2C3)cc1 (centres undefined) | –
Cc1ccc2c(COC(=O)C3CC(=O)N(c4ccc5c(c4)OCCO5)C3)cc(=O)oc2c1 (centres undefined) | –
COc1c2ccoc2c(OC[C@@H](OC(C)=O)C(C)(C)O)c2oc(=O)ccc12 | –
CSc1ccccc1C(=O)Nc1cccc(N(C)S(C)(=O)=O)c1 | –
CC(=O)NCCNC(=O)C1Cc2c(-c3ccc(Cl)cc3)ccnc2O1 (centres undefined) | 10.3
C=CCN1C[C@H](COC(=O)c2cccc(C)c2)Oc2cccc(F)c2S1(=O)=O | –
CCOc1ccccc1NC(=O)CCCCCN1C(=O)[C@@H]2Cc3ccccc3CN2C1=O | –
N#Cc1cc(-c2cccc(Cl)c2)c[nH]c1=O | 12.9
CCOC(=O)C1C(=O)CC(C)(O)C(C(=O)OCC)C1c1ccc(SC)cc1 (centres undefined) | –
O=C1c2ccccc2NC(c2ccccc2)N1CCCN1CCOCC1 (centres undefined) | –
Cc1ccc(C)c(NC(=O)[C@@H]2CCCN2S(=O)(=O)c2cccc3cccnc23)c1 | –
O=C(CCn1ccc([N+](=O)[O-])n1)NC1CCCCCC1 | –
CC(OC(=O)Cn1c(C(F)(F)F)nc2ccccc21)C(=O)N1CCCc2ccccc21 (centres undefined) | –
COc1ccc(C2=Nn3c(nnc3-c3ccc(OC)cc3)SC2)cc1 | –
C=CC[C@@H](CC(=O)OC(C)(C)C)C(=O)OC[C@@H]1CCCN1C(=O)[C@H](CC=C)CC(=O)NCCO | –
Cc1nc2ccccc2n1Cc1n[nH]c(=S)n1-c1ccc(Cl)cc1 | –
SMILES | TTR transcr act
O=C1c2ccccc2C(=O)N1CC#CCN1CCN(C(c2ccccc2)c2ccccc2)CC1 | 11
COC(=O)[C@@]12CCCCC=C1N(CCc1ccc(Cl)cc1)C(=O)[C@H]2CC(=O)NCC1CCCCC1 | –
CC1CCN(c2ncccc2C(=O)O)CC1 | –
N#Cc1cccc(NC(=O)CC2CCCC2)c1 | –
CC(C)[C@H](NC(=O)N1c2ccccc2NC(=O)[C@@H]1C(C)C)C(=O)N[C@@H](C(=O)O)c1ccccc1 | 27.4
C[C@]12C(=O)N(c3ccccc3)C(=O)N1[C@H]1c3ccccc3OC[C@@H]1[C@H]2c1ccccc1 | 10.7
Cc1ccccc1CN1CCCCC(NC(=O)Cc2cccs2)C1=O (centres undefined) | –
CN(C)C(=S)NC(=O)C12CC3CC(C)(CC(C)(C3)C1)C2 | –
CCOC(=O)C1C(=O)CC(C)(O)C(C(=O)OCC)C1c1cccc(OC)c1 (centres undefined) | –
COC(=O)[C@]12C[C@H](CC(=O)N3CCC(c4ccccc4)CC3)C(=O)N(Cc3ccc(Cl)cc3Cl)C1=C[C@H](COCc1ccccc1)O[C@@H]2C | –
O=C(O)CCc1nn2c3ccccc3nc2n(CCN2CCCCC2)c1=O | –
O=C(NCCCc1ccccc1)[C@H](Cc1c[nH]c2ccccc12)NC1(C(=O)NCCc2c[nH]c3ccccc23)CCC1 | –
CC(C)(C)S(=O)(=O)N1C[C@@H]2C(=C(CCO)C[C@@H]3C(=O)N(c4ccccc4)C(=O)[C@@H]32)[C@H]1CCO | –
O=C(CSc1nnc(-c2ccco2)o1)c1ccc([N+](=O)[O-])cc1 | –
CCn1c(CCNC(=O)c2ccc(Cl)cc2Cl)n[nH]c1=S | –
COC(=O)[C@]12C[C@H](CC(=O)N3CCN(C(=O)C4CC4)CC3)C(=O)N(Cc3ccco3)C1=C[C@H](C1CCCC1)O[C@@H]2C | –
COc1cc(O)c([C@@H](CC(=O)N2CC(C)CC(C)C2)c2ccc3c(c2)OCO3)c(OC)c1 (some centres undefined) | –
CC(C)(C)OC(=O)NCCc1nnc(SCc2ccccc2)o1 | –
